From ChEMBL document CHEMBL3988442, “University of Dundee, Small-Polar-MMV Screening Library” (2021) come the findings set out here.

For this assay, the system named is Trypanosoma brucei. Briefly: Trypanosoma brucei 72 hour study. Format: functional, organism-based. On the set-up: scale not given: in the data most compounds retested in dose-response had high values.

Hit rate of the full screen: of about 66,000 compounds, about 960 (1.5%) showed an effect of 50% or more. Shown is part of a subset that was picked to be rich in strong results.

Turning to `CC(Cc1cccc(F)c1)NCc1cnc(N2CCN(C)CC2)nc1` (configuration not stated), the “Percent Effect” value (30 µM, 30.03 µM) is 94.94%.

As to `CCOC(=O)[C@@H]1[C@@H](c2ccccc2)CN2CCNC[C@H]12`, the “Percent Effect” value (30.3 µM, […]) is recorded as -24.8%.

For `CN(C)CCOCc1cncc2c1CCN(C1CCOC1)C2.O=C(O)C(F)(F)F.O=C(O)C(F)(F)F.O=C(O)C(F)(F)F` (configuration not stated), the “Percent Effect” value (30.3 µM, […]) was -50.42%.

With `COc1cc(OC)c(C2SCC(=O)Nc3n[nH]cc32)cc1OC` (configuration not stated), the “Percent Effect” value (30 µM, 30.03 µM) amounted to 60.77%.

Turning to `O=C(O)C(F)(F)F.c1cnc(N2C[C@H]3CCN(Cc4ccncc4)C[C@H]3C2)nc1`, under “30.3 µM, […]”, the “Percent Effect” value is on record as -2.942%.

With `Cc1ccc2c(c1)C(NC1CC1)CC21CCNCC1.Cl` (configuration not stated), the “Percent Effect” value (30.3 µM, […]) came to 51.53%.

Take `CC1CN(CCc2ccncc2)CCO1` (configuration not stated): the “Percent Effect” value (30 µM, 30.03 µM) was -38.53%.

Regarding `O=C(O)C(F)(F)F.O=C(O)C(F)(F)F.O=C(O)C(F)(F)F.c1cncc(CN2CCN3C[C@H](Oc4cncnc4)C[C@H]3C2)c1`, the “Percent Effect” value (30.3 µM, […]) is reported as -85.06%.

Regarding `O=C(O)C(F)(F)F.O=C(O)C(F)(F)F.c1cnc(N2CC[C@@H]3CN(Cc4ccncc4)CCO[C@@H]3C2)nc1`, the “Percent Effect” value (30.3 µM, […]) is on record as -15.11%.

For `Cc1noc(C)c1CN1C[C@@H]2COC[C@H](C(=O)N3CCCO3)[C@@H]2C1`, the “Percent Effect” value (30.3 µM, […]) was -103.2%.

In the case of `O=C1CSC(c2ccc3c(c2)OCO3)c2cnn(C3CCCCC3)c2N1` (configuration not stated), the “Percent Effect” value (30 µM, 30.03 µM) is 6.351%.

`COCCN1CCC2(COCc3cnc(-c4ccccc4)nc32)C1.O=C(O)C(F)(F)F` (configuration not stated): the “Percent Effect” value (30.3 µM, […]) is -55.77%.

Take `O=C(O)C(F)(F)F.O=C(O)C(F)(F)F.c1ccc(N2CC[C@@H]3CN(Cc4ccncc4)CCO[C@@H]3C2)cc1`: the “Percent Effect” value (30.3 µM, […]) was determined as 99.05%.

Consider `Cc1cc(CC(C)NC2CCN(CC(C)C)CC2)[nH]n1` (configuration not stated), for which, under “30 µM, 30.03 µM”, the “Percent Effect” value is 11.44%.

In the case of `CCc1ccc(CN2CC[C@@H]3NC(=O)CC[C@@H]32)o1.O=C(O)C(F)(F)F`, the “Percent Effect” value (30.3 µM, […]) was -13.17%.

Regarding `CNC(=O)c1ccc2c(c1)C1(CCN(C(C)C)CC1)C(=O)N2.O=C(O)C(F)(F)F`, the “Percent Effect” value (30.3 µM, […]) is reported as -29.31%.

For `Cc1cc(CN2C[C@@H]3COC[C@H](C(=O)N4CCCCO4)[C@@H]3C2)no1.O=C(O)C(F)(F)F`, where the note is “30.3 µM, […]”, the “Percent Effect” value was -104.8%.

On to `CN(c1ncccc1C#N)C1CCN(CCc2ccncc2)CC1`, for which the “Percent Effect” value (30 µM, 30.03 µM) is on record as -5.163%.

For the compound `COc1cc(C2SCC(=O)Nc3[nH]ncc32)cc2c1OCO2` (configuration not stated), the “Percent Effect” value (30.3 µM, […]) was found to be 86.32%.

On to `Cn1nc(CN2CCCCC(N)C2)c2c(Cl)cccc21` (configuration not stated), for which the “Percent Effect” value (30.3 µM, […]) is given as 88.2%.

On to `COc1c(C2SCC(=O)Nc3[nH]ncc32)cc2c(c1OC)OCO2` (configuration not stated), for which the “Percent Effect” value (30.3 µM, […]) is 46.19%.

For the compound `Cc1cccc(CN2C(=O)C[C@H]3[C@@H]2CCN3CC2CC2)n1.O=C(O)C(F)(F)F.O=C(O)C(F)(F)F`, the “Percent Effect” value (30.3 µM, […]) is reported as 9.244%.

In the case of `CN1CCN(S(=O)(=O)c2cccc(F)c2)Cc2cccnc21.O=C(O)C(F)(F)F`, the “Percent Effect” value (30.3 µM, […]) is listed as -5.986%.

As for `CC(C)n1ccc2ccc(C(=O)NC3CN4CCC3CC4)cc21` (configuration not stated), the “Percent Effect” value (30 µM, 30.03 µM) stood at -12.75%.

As for `Cc1cccc(-c2ncc(CNC(C)Cc3ccncc3)cn2)c1` (configuration not stated), the “Percent Effect” value (30.3 µM, […]) is given as -157.2%.

As for `COCCN1CCN(S(C)(=O)=O)Cc2ccc(C)nc21.O=C(O)C(F)(F)F`, the “Percent Effect” value (30.3 µM, […]) was -28.84%.

Regarding `Fc1ccccc1CN1CCCC2(CCN(c3ncccn3)C2)C1` (configuration not stated), under “30.3 µM, […]”, the “Percent Effect” value is given as 102.7%.

As for `Cc1ccc2c(c1)C1(CCNCC1)CC2NC1CC1.Cl.Cl` (configuration not stated), where the note is “30.3 µM, […]”, the “Percent Effect” value was 15.24%.

As to `CCC1CNCc2cc3c(OC)ccc(OC)c3nc2O1` (configuration not stated), where the note is “30.3 µM, […]”, the “Percent Effect” value is listed as 8.287%.

With `O=C(O)C(F)(F)F.O=S(=O)(C1CC1)N1CCOC2(CCCN(Cc3ccccn3)C2)C1` (configuration not stated), where the note is “30.3 µM, […]”, the “Percent Effect” value is reported as -44.45%.

As to `CCN1C[C@@H]2[C@@H](OC)CCN(C(=O)Cc3ccsc3)[C@@H]2C1.O=C(O)C(F)(F)F`, for the setting “30.3 µM, […]”, the “Percent Effect” value was -11%.

On to `O=C(NCc1cnn2cccnc12)C1CC2(CCNCC2)CN1` (configuration not stated), for which the “Percent Effect” value (30 µM, 30.03 µM) was 54.89%.

Consider `COc1ccc(C2SCC(=O)Nc3n[nH]cc32)c(OC)c1OC` (configuration not stated), for which the “Percent Effect” value (30 µM, 30.03 µM) is recorded as -21.04%.

Take `O=C(Nc1cccnc1)[C@H]1CN(Cc2nccs2)C[C@H]2OCC[C@@H]12.O=C(O)C(F)(F)F.O=C(O)C(F)(F)F.O=C(O)C(F)(F)F`: the “Percent Effect” value (30 µM, 30.03 µM) worked out at 6.623%.

`CN1CC[C@H]2OCC[C@@]2(C(=O)NCCc2ccccn2)C1.O=C(O)C(F)(F)F.O=C(O)C(F)(F)F`: the “Percent Effect” value (30.3 µM, […]) came out at -17.73%.

Turning to `O=C(C1CCOCC1)N1C[C@H]2CNC[C@H]2C1`, the “Percent Effect” value (30.3 µM, […]) is listed as 14.48%.

Consider `O=C(NC[C@]12COC[C@H]1CN(Cc1cccnc1)C2)c1ccsc1.O=C(O)C(F)(F)F.O=C(O)C(F)(F)F`, for which the “Percent Effect” value (30 µM, 30.03 µM) is on record as 39.91%.

As for `O=C(O)C(F)(F)F.O=C(O)C(F)(F)F.O=C(O)C(F)(F)F.c1cc(COC[C@]23COC[C@H]2CN(Cc2ccncc2)C3)ccn1`, where the note is “30 µM, 30.03 µM”, the “Percent Effect” value is listed as -36.39%.

As to `Cc1cccc(CN2CCC[C@@H]3CN(C(=O)c4ccco4)C[C@@H]32)n1.O=C(O)C(F)(F)F`, the “Percent Effect” value (30 µM, 30.03 µM) came out at -18.06%.

Take `O=C1CSC(c2cccs2)c2cnn(C3CCCC3)c2N1` (configuration not stated): for the setting “30 µM, 30.03 µM”, the “Percent Effect” value is 106.7%.

For `CCCN1C(=O)CC2(CCCNC2)C1=O.Cl` (configuration not stated), the “Percent Effect” value (30.3 µM, […]) is -8.6%.

Regarding `CCC1CCCCN1CCc1ccncc1` (configuration not stated), where the note is “30.3 µM, […]”, the “Percent Effect” value was found to be 96.43%.
